Results with a measured potency or affinity are listed apart. Calls of active or inactive are those of the source.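 The calls were made as follows: active = fitted half-maximal concentration for ATP signal loss at most twice the top valid dose; inconclusive = flat curve between -70 and -30%, or an invalid fit; inactive = flat within ±30%, wrong direction, or potency past limit.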
Assay: viability loss in HepG2 hepatoma cells – cell-based, cherry-picks, set 5, cytotoxicity control, dose response (AID 1053118)
Details: ATP luminescence, 72 h; series mostly up to 26 µM

Row | SMILES | outcome
1 | Cc1ccc([N+](=O)[O-])cc1NC(=O)CN(C(=O)c1ccccc1Cl)C1CCCCC1 | inactive
2 | COCC(C)n1c(SCc2nc(N)nc(Nc3ccccc3C)n2)nc2ccccc2c1=O (stereo unspecified) | inactive
3 | Cc1ccc(-c2nc3ncccc3o2)cc1NC(=O)c1ccco1 | inactive
4 | CCC(C)(C)NC(=O)C(OC(=O)c1ccco1)c1ccccc1OC (stereo unspecified) | inactive
5 | CC1CN(C(=O)c2cc3c(=O)n4ccccc4nc3n2C)CC(C)O1 (stereo unspecified) | inactive
6 | c1ccc2[nH]c(SCc3cn4cccnc4n3)nc2c1 | inactive
7 | N#C[C@@H]1[C@H](c2ccccc2C2=CCCCC2)[C@H](CO)N1S(=O)(=O)c1ccccc1 | inactive
8 | COCC(=O)Nc1ccc2c(c1)C(=O)N(C)[C@@H]1CC[C@@H](CC(=O)NCc3ccccc3Cl)O[C@H]1CO2 | inactive
9 | C[C@@H]1CN([C@@H](C)CO)C(=O)c2cc(NC(=O)C3CCCCC3)ccc2O[C@H]1CN(C)Cc1ccc(-c2ccccc2)cc1 | inactive
10 | CN1CCN(C(=O)c2cccc(-c3cnc4cnc(-c5ccccc5Oc5ccccc5)cn34)c2)CC1 | inactive
11 | O=C(Nc1ccccc1F)N1C[C@@H]2[C@H](c3ccccc31)[C@@H](CO)N2C(=O)C1CC1 | inactive
12 | COC(=O)c1c(NC(=O)CN2CCN(c3ccccc3Cl)CC2)sc(C)c1C | inactive
13 | O=C(Nc1nc(-c2ccncc2)cs1)C1COc2ccccc2O1 (stereo unspecified) | inactive
14 | O=C(Nc1ccccc1F)N1C[C@@H]2[C@H](c3ccccc31)[C@H](CO)N2C(=O)C1CC1 | inactive
15 | CO[C@H]1CN(C)C(=O)c2cc(NC(=O)Nc3cc(Cl)cc(Cl)c3)ccc2OC[C@H](C)NC[C@@H]1C | inactive
16 | Cc1oc2ccc(O)cc2c1C(=O)c1ccc(Br)cc1 | inactive
17 | CCc1ccc(NC(=O)CSc2nnc(-c3ccco3)o2)cc1 | inactive
18 | C[C@@H]1CN([C@H](C)CO)C(=O)c2cc(NC(=O)CCCN(C)C)ccc2O[C@H]1CN(C)Cc1ccc(-c2ccccc2)cc1 | inactive

Row | SMILES | outcome
19 | C[C@H](CO)N1C[C@H](C)[C@@H](CN(C)Cc2ccccc2)Oc2ncc(-c3ccccc3)cc2C1=O | inactive
20 | COc1cccc(-c2ccc3c(c2)[C@@H]2[C@@H](CCN2S(=O)(=O)c2cccc(OC)c2)[C@@H](CO)N3)c1 | inactive
21 | Cc1cccc(NC(=O)c2ccc(C3SCC(=O)N3CCc3ccccc3)cc2)c1 (stereo unspecified) | inactive
22 | CC(C)(C)c1cc(Cl)c(O)c(NC(=S)NC(=O)c2cccnc2)c1 | inactive
23 | CC(=O)Nc1cccc(-c2ccnc3c2CC(C)(C(=O)Nc2cccc(C(F)(F)F)c2)O3)c1 (stereo unspecified) | inactive
24 | O=C(CN1CCCC1)Nc1ccc(Oc2ccc(NC(=O)CN3CCCC3)cc2)cc1 | inactive
25 | O=C(Nc1ccccc1F)N1C[C@@H]2[C@H](c3ccccc31)[C@H](CO)N2C(=O)C1CCOCC1 | inactive
26 | C[C@@H]1CN([C@H](C)CO)C(=O)c2cc(-c3ccccc3)cnc2O[C@H]1CN(C)C(=O)c1cccc(F)c1 | inactive
27 | Cc1ccc(CS(=O)Cc2ccc(C(=O)NC3CCCC(C)C3C)o2)cc1 (stereo unspecified) | inactive
28 | CCOc1ccccc1NC(=O)c1c(NC(=O)CCC(=O)O)sc2c1CCCCC2 | inactive
29 | Cc1cc(C)c(S(=O)(=O)Nn2cnnc2)c(C)c1 | inactive
30 | O=C(CCC(=O)c1cccs1)NCc1cccnc1 | inactive
31 | COc1ccccc1CC(=O)OC(C)C(=O)Nc1ccc(S(=O)(=O)N2CCCCC2)cc1 (stereo unspecified) | inactive
32 | CCN1CCN(C(c2ccccc2)c2nnnn2Cc2ccccc2)CC1 (stereo unspecified) | inactive
33 | COc1cccc(-c2ccc3c(c2)[C@@H]2[C@@H](CCN2S(=O)(=O)c2cccc(OC)c2)[C@H](CO)N3)c1 | inactive
34 | C[C@H](O)C#Cc1ccc2c(c1)O[C@@H](CN(C)C)[C@H](C)CN([C@H](C)CO)S2(=O)=O | inactive
35 | COc1ccc(CN(C2CCCC2)S(=O)(=O)c2ccc(-n3cnnn3)cc2)cc1OC | inactive
36 | C[C@H]1CN([C@@H](C)CO)C(=O)c2cc(-c3ccccc3)cnc2O[C@H]1CN(C)Cc1ccccc1 | inactive

— PubChem BioAssay AID1053118 (Broad Institute, 2014)
